Consider 93 molecules from PubChem BioAssay AID662 (National Center for Advancing Translational Sciences (NCATS), 2007).

The structures appear in SMILES notation. The whole screen tested about 71,000 compounds, of which about 1,800 (2.5%) were called active. A call without a number means that no potency is given here. About 26% were inconclusive and are not listed. The sample holds actives, similar compounds and a random draw of the others, so the mix is not that of the screen. Calls follow the shape of the dose curve; as a rule, active = well fitted activation curve with a large enough effect in the signal ratio, with a control signal flat (not every such curve was filed as active); inconclusive = small, poorly fitted or top-dose-only effect, or effect the other way, or a change in a side signal; inactive = flat fitted curve, though single readings scatter; the % refers to the signal ratio.
Potency is read from the fitted curve at half-maximal effect.

The assay in a line: Cell signaling CRE-BLA (Fsk stim). As to conditions: CHO CRE-bla reporter (cAMP response element driving beta-lactamase), forskolin EC10, beta-lactamase ratio; series mostly up to 38.2 µM. The method in brief:
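The 460nm/530nm emission ratio after CCF4 loading defined %Activity, from which AC50 values were obtained. CRE-bla CHO cells received compound dilution series together with an EC10 level of NKH 477 for 3 hours at 37 degrees Celsius.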
Consider `O=C(Nc1ncccn1)c1cccs1`, for which the Potency result was “inactive”.
The same measure, in the same setting: as for `N#Cc1cc2[nH]c(=O)c(=O)[nH]c2cc1[N+](=O)[O-]`, the entry is “inactive”.
As to `Fc1ccc(-c2ccc(-c3nn4c(-c5ccco5)nnc4s3)o2)cc1`, the Potency result is “inactive”.
The same measure, in the same setting: as for `COc1ccc(OC)c(NC(=O)Cn2c(=O)oc3ccccc32)c1`, the entry is “inactive”; as for `COc1ccc(-c2csc(N3CCN(Cc4ccc5c(c4)OCO5)CC3)n2)cc1`, “inactive”; as for `O=C(Nc1cccc(F)c1)c1ccc(S(=O)(=O)N2CCCC2)cc1`, “inactive”.
On the same count and under the same terms, with `CCOC(=O)C1CCN(c2ncnc3c2oc2ccc(Br)cc23)CC1` the figure was 2.51 µM (active); with `CC(=O)Nc1ccc(S(=O)(=O)Nc2ccc(N3CCOCC3)c(F)c2)cc1`, “inactive”.
Take `C[C@]1(C(=O)NCCc2c[nH]c3ccccc23)C=C[C@@H](Cc2ccccc2)N1C(=O)c1ccccc1`: the Potency entry is “inactive”.
Turning to `Cc1cccn2c(=O)c3cc(C#N)c(=O)n(CCCN4CCOCC4)c3nc12`, the Potency was 10 µM (active).
As to `Cc1cnc(CNc2ncncc2-c2ccccc2Cl)cn1`, the Potency result is “inactive”.
As for `COC(=O)C1=C(C)N(C)C(C)=C(C(=O)OC)C1c1cccc(Br)c1`, the Potency result was “inactive”.
For the molecule `COc1ccc(-n2nnc3c(=O)n(CC(=O)OCc4ccccc4)cnc32)cc1`, the Potency entry was “inactive”.
With `COc1ccccc1N1CCN(C(=O)c2cn(-c3ccccc3)nc2-c2cccnc2)CC1`, the Potency entry is “inactive”.
Take `CCOC(=O)C1CCN(C(=O)c2oc3ccc(S(=O)(=O)N4CCCCCC4)cc3c2C)CC1`: the Potency result was “inactive”.
On the same count and under the same terms, with `CCOC(=O)c1cc(-c2nnc(-c3cc(OC)c(OC)c(OC)c3)o2)c(C)nc1C` the entry was “inactive”; with `Cc1ccccc1C(=O)O`, “inactive”.
Same read-out and setting: as for `COc1ccc(-n2c(C)nc3c(cnn3-c3ccccc3)c2=O)cc1`, the entry is “inactive”; as for `COC(=O)c1sc(NC(=O)c2csc3c2CCCC3)nc1C`, “inactive”; as for `CC1CN(c2cc(=O)n(Cc3ccc(F)cc3)c(=O)[nH]2)CC(C)O1` (stereo not drawn), “inactive”.
On the same count and under the same terms, with `Cn1c(=O)[nH]c(=O)c2c1nc(N1CCCCCC1)n2CC(=O)c1ccccc1` the entry was “inactive”; with `CC(=O)Nc1ccc(-c2nn3c(C)nnc3s2)cc1C`, “inactive”.
Take `COC(=O)[C@@]1(Cc2ccc(F)cc2)[C@H]2c3cc(C(=O)N4CCCC4)n(C[C@H](O)CO)c3C[C@H]2CN1C(=O)c1ccccc1`: the Potency entry is “inactive”.
For the molecule `COc1ccc(CCN=C2SCC(=O)N2C)cc1OC`, the Potency result was “inactive”.
`CC(=O)c1cccc(NC(=O)c2ccncc2)c1`: the Potency result is “inactive”.
For `C#CCNc1nc(C(C)C)nc2c1nnn2Cc1ccccc1F`, the Potency is 10 µM (active).
Still for that read-out and setting: as for `CCOc1cccc(-n2nnnc2-c2ccc(OC)cc2)c1`, the figure is 12.6 µM (active); as for `CC(=O)N1CC2(C)CN(C(C)=O)CC(C)(C1)C2=O`, “inactive”; as for `Cc1nnc2sc(-c3ccco3)nn12`, “inactive”.
Still for that read-out and setting: as for `COC(=O)[C@@]1(C)C=C[C@@H](Cc2ccccc2)N1C(C)=O`, the entry is “inactive”; as for `CC1OC2C(OC1C)N(S(C)(=O)=O)CCN2S(C)(=O)=O` (stereo not drawn), “inactive”; as for `CC1CCCC(N2CCN(C(=O)c3ccc(F)cc3)CC2)C1` (stereo not drawn), “inactive”.
On to `c1ccc2cc(OCCN3CCCC3)ccc2c1`, for which the activity change, negative = inhibition is -1.69% [at 7.6 µM] (inactive).
Consider `CC(=O)Oc1cccc(N2C(=O)C3CC=C(Cl)CC3C2=O)c1` (stereo not drawn), for which the Potency result is “inactive”.
Consider `CCn1cc(C(=O)NCc2ccc3c(c2)OCO3)c2cc(OC)c(OC)cc2c1=O`, for which the Potency is 2 µM (active).
The same measure, in the same setting: as for `C[N+](C)(CCCCCC[N+](C)(C)CCCN1C(=O)c2cccc3cccc(c23)C1=O)CCCN1C(=O)c2cccc3cccc(c23)C1=O`, the entry is “inactive”; as for `O=C(CCC(=O)OCC(F)(F)C(F)F)NCc1ccccc1`, “inactive”; as for `COC(=O)c1ccc(C(NC(=O)OCc2ccccc2)/C(C)=C/[C@@H](C)C(=O)NCc2cc(C)on2)cc1` (stereo partly drawn), “inactive”.
Take `O=S(N1CCCCCC1)C12CC3CC(CC(C3)C1)C2` (stereo not drawn): the Potency entry was “inactive”.
The same measure, in the same setting: as for `CCn1c(SCC(=O)Nc2cc(C)c(Cl)cc2OC)nnc1-c1ccco1`, the figure is 12.6 µM (active).
Same read-out and setting: with `COC(=O)CCCCCN1C(=O)NC(c2ccc(-c3ccccc3)cc2)C(C(=O)OCc2ccccc2)=C1C` (stereo not drawn) the entry was “inactive”.
Still for that read-out and setting: as for `CCCc1nc2ccccc2c(C(=O)OCc2nnc(-c3cc(OC)c(OC)c(OC)c3)o2)c1CC`, the figure is 0.501 µM (active); as for `COc1ccc(OCc2ccc(-c3nc4ccccc4c(=O)n3N)o2)cc1`, “inactive”; as for `CC/C=C/C/C=C/C/C=C/CCCCCCCC(=O)OCC`, “inactive”.
In the case of `CCCOc1ccc(C2c3c(oc4cc(C)c(C)cc4c3=O)C(=O)N2CCCN2CCOCC2)cc1` (stereo not drawn), the Potency result is “inactive”.
With `Cc1cnc(CNc2nc(-c3cccnc3)nc3ccccc23)cn1`, the Potency is 12.6 µM (active).
As for `COCC(C)n1c(SCc2ccc(C(=O)OC)o2)nc2ccccc2c1=O` (stereo not drawn), the Potency was 10 µM (active).
On to `CCOc1cc2[nH]c(=S)n(CCCN3CCCC3=O)c(=O)c2cc1OCC`, for which the Potency entry was “inactive”.
For `C/C(=C\C(=O)c1ccc(Br)cc1)N1CCCCC1`, the Potency result is “inactive”.
Regarding `O=C(Cl)c1ccc([N+](=O)[O-])cc1`, the Potency result was “inactive”.
Still for that read-out and setting: as for `COc1ccc(N2CCN(C(=O)CSc3ncnc4c3cnn4-c3ccc(OC)cc3)CC2)cc1`, the entry is “inactive”; as for `Cc1cccc(-n2nc3c(c2NC(=O)c2ccc(Br)o2)CSC3)c1C`, “inactive”.
As to `O=C(O)c1c(Br)c(Br)c(Br)c(Br)c1C1c2ccc(O)cc2Oc2cc(O)ccc21`, the activity change, negative = inhibition was 4.42% [at 7.6 µM] (inactive).
Regarding `C#CCCCCCCCCCCCCCCCC(=O)O`, the Potency result was “inactive”.
Consider `CC(C)CC1(C(=O)NCc2ccccn2)C=CCN1C(=O)c1ccccc1` (stereo not drawn), for which the Potency entry is “inactive”.
Consider `COC(=O)Nc1nc2ccc(Sc3ccccc3)cc2[nH]1`, for which the Potency is 2.51 µM (active).
On to `CCn1c(=N)c(S(=O)(=O)c2ccc(F)cc2)cc2c(=O)n3ccccc3nc21`, for which the Potency was 2 µM (active).
As for `CC(=O)Nc1nc(C)c(Cc2ccccc2)c(=O)[nH]1`, the Potency entry was “inactive”.
As for `C=C(C)C1CC=C(C)C(O)C1` (stereo not drawn), the Potency result was “inactive”.
As for `CCCC[C@@H]1C[C@H]1C(NC(=O)c1ccco1)c1ccc(C(=O)OC)cc1` (stereo partly drawn), the Potency result is “inactive”.
On the same count and under the same terms, with `Cc1cccc(NC(=O)COc2ccc(Br)cc2C)n1` the entry was “inactive”; with `COCc1cc(C)nc(Nc2cc(C)ccc2C)c1C#N`, “inactive”.
`Cc1nc(N2CCCC2C(=O)O)c2oc3ccccc3c2n1` (stereo not drawn): the Potency result is “inactive”.
Same read-out and setting: as for `Cn1c(-c2ccc(C(=O)c3ccccc3)s2)nc2ccccc21`, the figure is 2 µM (active).
Consider `Cc1nc2cnc(N3CCN(C)CC3)nc2n(CCC#N)c1=O`, for which the Potency entry is “inactive”.
Consider `CC(C)(C)OC(=O)c1c(N)n(CCCN2CCCC2=O)c2nc3ccccc3nc12`, for which the Potency was 10 µM (active).
Same read-out and setting: with `C=CCn1c(SCC(=O)Nc2nc3ccccc3s2)nnc1-c1ccccc1O` the entry was “inactive”; with `CC(=O)CC(C)C`, “inactive”.
The same measure, in the same setting: as for `Cc1ccc2oc(=O)ccc2c1`, the entry is “inactive”; as for `C=CCOC(=O)COCCC(C)C`, “inactive”; as for `Cn1c(=O)[nH]c(=O)c2c1nc(Br)n2CCCCSc1nc2ccccc2o1`, 2.51 µM (active).
In the case of `CCN(CC)CCN1C(=O)C(=O)/C(=C(/O)c2ccccc2)C1c1ccccc1F` (stereo not drawn), the Potency result is “inactive”.
On to `CCOC(=O)/C=c1\s/c(=C\c2ccccc2OC)c(=O)n1CC(=O)N1CCOCC1`, for which the Potency is 2.51 µM (active).
Turning to `CCCCn1c(CCCNC(=O)CC)nc2ccccc21`, the Potency entry is “inactive”.
As to `O=C(CN1C(=O)C2C3C=CC(C3)C2C1=O)NCC1COc2ccccc2O1` (stereo not drawn), the Potency entry was “inactive”.
`O=C(CC1(O)C(=O)N(CN2CCOCC2)c2ccccc21)c1ccccc1` (stereo not drawn): the Potency entry is “inactive”.
Same read-out and setting: with `COC(=O)[C@@]1(Cc2ccc(OC)cc2)[C@H]2c3cc(C(=O)N4CCCC4)n(Cc4ccc(C(F)(F)F)nc4)c3C[C@H]2CN1C(=O)c1ccccc1` the entry was “inactive”; with `Cc1nc(SC(C)C)[nH]c(=O)c1Cc1ccccc1`, “inactive”; with `O=C(Nc1ccccc1N1CCCCC1)c1ccc2nccnc2c1`, 10 µM (active).
Regarding `COC(CCN(C)C)(c1ccccc1)c1ccccc1`, the activity change, negative = inhibition was -22.8% [at 7.6 µM] (inactive).
With `C=CCn1c(CC(=O)Nc2cccc(OC)c2)nnc1SCC(=O)NC1CCCCC1`, the Potency result is “inactive”.
For the molecule `CC(=O)Nc1ccc(S(=O)(=O)N2CCSCC2)cc1`, the Potency result is “inactive”.
In the case of `CSc1nnc(-c2ccncc2)n1CCCN1CCCC1=O`, the Potency result was “inactive”.
On to `O=C(O)CCC(=O)NCc1ccc2[nH]c3c(c2c1)CCCC3`, for which the Potency entry was “inactive”.
Take `COc1ccc(O)c(C=Nc2cc(C)on2)c1`: the Potency entry was “inactive”.
On the same count and under the same terms, as for `CSc1ccc(-c2c(C#N)c(N)nc3c2c(C)nn3-c2ccccc2)cc1`, the figure is 10 µM (active); as for `CCCCNC(=O)CSc1nccn1Cc1ccccc1`, “inactive”.
On the same count and under the same terms, as for `C[C@@H](Nc1nc(-c2ccccc2)nc2c1oc1ccccc12)C(=O)O`, the entry is “inactive”.
As to `CCCSc1nc2c(c(=O)n(C)c(=O)n2C)n1Cc1ccc(C)cc1`, the Potency entry is “inactive”.
As for `O=C1C(C=NCC2CCCO2)=C(O)c2ccccc21` (stereo not drawn), the activity change, negative = inhibition is 12.5% [at 7.6 µM] (inactive).
For the molecule `CCNc1ncc2ncc(=O)n(CCc3ccccc3)c2n1`, the Potency result is “inactive”.
On to `COc1cccc(C(=O)Nc2c3c(nn2-c2cccc(C)c2C)CS(=O)(=O)C3)c1OC`, for which the Potency is 7.94 µM (active).
Same read-out and setting: as for `c1ccc(-n2ncc(-c3nn[nH]n3)n2)cc1`, the entry is “inactive”.
